# Measurements: the supplement of paper PMC6522484
# Where “and” joins values, the source holds several entries; their conditions need not be identical. Equal entries are not always repeated. ± gives the standard deviation of the averaged measurements.
# Tests used:
# [1] = system: DLD1; experiment: cell viability (CellTiter-Glo) relative to plate median (fraction of plate median); higher = more viable cells; conditions: 5 µM; treatment time 24 h; reporter: 7TFP
# How it was run: (§1)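 Library compounds, at a final 5 µM, stayed on reporter cells for 24 h. The cells were colorectal cancer lines stably transduced with lentiviral TCF/Wnt firefly luciferase reporters, seeded in 384-well plates 24 h before dosing. Firefly luciferase or CellTiterGlo luminescence from parallel plates was normalised to the plate median in webcellHTS2 (additive, no log transformation), and two independent replicates were averaged.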
# [2] = system: HCT116; experiment: as above; conditions: 5 µM; treatment time 24 h; reporter: TCF4/Wnt
# How it was run: as §1
# [3] = system: SW480; experiment: as above; conditions: 5 µM; treatment time 24 h; reporter: 7TFP
# How it was run: as §1
# [4] = system: DLD1; experiment: TCF/Wnt firefly luciferase reporter signal relative to plate median (fraction of plate median); higher = higher Wnt reporter signal; conditions: 5 µM; treatment time 24 h; reporter: 7TFP
# How it was run: as §1
# [5] = system: SW480; experiment: as above; conditions: 5 µM; treatment time 24 h; reporter: 7TFP
# How it was run: as §1
Compound,cell viability [1],cell viability [2],cell viability [3],TCF/Wnt firefly luciferase reporter signal [4],TCF/Wnt firefly luciferase reporter signal [5]
Oc1ccc(Cl)cc1Cc1cc(Cl)ccc1O,0.881 ± 0.12,0.868 ± 0.0092,1.03 ± 0.035,0.883 ± 0.17,0.953 ± 0.081
COc1cc(OC)c2c(c1)O[C@H](c1ccc(OC)c(OC)c1)[C@@H](O)C2,0.924 ± 0.071,0.955 ± 0.047,0.973 ± 0.096,0.952 ± 0.023,1.01 ± 0.014
CC1=C2C(=CO[C@H](C)[C@H]2C)C(O)=C(C(=O)O)C1=O,0.939 ± 0.076,1 ± 0.022,0.923 ± 0.027,0.861 ± 0.13,0.9055 ± 0.0035
COc1ccc(C(=O)O)cc1OC,0.902 ± 0.18,1.04 ± 0.098,0.984 ± 0.023,0.949 ± 0.087,0.9985 ± 0.0021
C=C1C[C@@H]2[C@H](CC[C@]3(C)C(=O)CC[C@@H]23)[C@@]2(C)C=CC(=O)C=C12,1.03 ± 0.11,1.12 ± 0.05,1.02 ± 0.031,0.961 ± 0.17,1.02 ± 0.13
C[C@]12C=CC(=O)C=C1CC[C@@H]1[C@@H]2CC[C@]2(C)C(=O)CC[C@@H]12,1.07 ± 0.11,1.09 ± 0.035,1.11 ± 0.078,1.08 ± 0.19,1.025 ± 0.0071
C[C@]12CCC(=O)C=C1CCc1ccc(O)cc12,1.03 ± 0.042,1.05 ± 0.05,1.05 ± 0.014,1.07 ± 0.14,1.03 ± 0.028
CN[C@@H](C)[C@@H](O)c1ccccc1,0.9265 ± 0.0021,1.02 ± 0.035,0.978 ± 0.06,0.993 ± 0.067,1.03 ± 0.064
COc1ccc(/C=C/c2cc(O)cc(O)c2)cc1,1.05 ± 0.057,1.01 ± 0.021,0.982 ± 0.018,1.25 ± 0.33,1.21 ± 0.099
CCCCCCCCCCCC[C@@H](O)[C@H]1CC[C@H]([C@H](O)CCCC[C@H](O)CCCCC[C@@H](O)CC2=CC(C)OC2=O)O1 (stereo not given in full) [annonacin],0.926 ± 0.076,0.933 ± 0.014,0.92 ± 0.092,0.987 ± 0.075,0.923 ± 0.018
OC[C@@H]1CCCN2CCCC[C@H]12,1.04 ± 0.014,1 ± 0.053,0.995 ± 0.036,0.898 ± 0.14,0.964 ± 0.065
CCC(=O)O[C@H]1CC[C@H]2[C@@H]3CCC4=CC(=O)CC[C@]4(C)[C@H]3CC[C@]12C,1.02 ± 0.045,0.894 ± 0.06,1 ± 0.012,0.994 ± 0.17,0.99 ± 0.013
O=P1(N(CCCl)CCCl)NCCCO1 (stereo not given),1.03 ± 0.035,0.955 ± 0.015,0.959 ± 0.051,1.1 ± 0.18,0.92 ± 0.014
O[C@@H]1C[C@H]2CCC[C@@H](C1)N2Cc1ccccc1,0.9315 ± 0.0035,0.996 ± 0.048,0.949 ± 0.037,1.1 ± 0.042,0.893 ± 0.013
NCCc1ccc(O)cc1,0.964 ± 0.11,0.93 ± 0.03,0.953 ± 0.036,0.993 ± 0.15,1.07 ± 0.014
CCNc1nc(Cl)nc(NC(C)C)n1,0.981 ± 0.017,1.07 ± 0.064,0.946 ± 0.023,0.965 ± 0.0071,0.976 ± 0.0071
CC(C)=CC1C(C(=O)OCc2cccc(Oc3ccccc3)c2)C1(C)C (stereo not given),0.971 ± 0.02,1.02 ± 0.037,0.985 ± 0.035,0.988 ± 0.1,0.979 ± 0.0042
Oc1ccc2c3c1O[C@H]1[C@@H](O)CC[C@@]4(O)[C@@H](C2)N(CC2CCC2)CC[C@]314,1 ± 0.067,1 ± 0.014,0.942 ± 0.082,0.979 ± 0.03,1.06 ± 0.064
COc1c2c(cc3c1OCO3)CC[N+](C)=C2,0.978 ± 0.046,0.945 ± 0.072,0.991 ± 0.07,1 ± 0.036,1.075 ± 0.0071
O=c1cccc2n1C[C@@H]1CNC[C@H]2C1,0.978 ± 0.045,0.981 ± 0.015,1.005 ± 0.0071,0.84 ± 0.15,0.907 ± 0.044
N=C(NCCC[C@H](N)C(=O)O)N[N+](=O)[O-],0.944 ± 0.14,0.966 ± 0.047,0.9515 ± 0.0064,1.07 ± 0.05,0.947 ± 0.09
O=C1C=CC(=O)c2ccccc21,0.9965 ± 0.005,1.05 ± 0.042,0.989 ± 0.12,1.13 ± 0.057,0.963 ± 0.047
C[C@]12CCC(=O)C=C1C=C[C@@H]1[C@@H]2CC[C@@]2(C)[C@H]1CC[C@@]2(O)CCC(=O)O,1.02 ± 0.07,1.16 ± 0.014,1.04 ± 0.028,1.01 ± 0.05,1.06
C[C@@H]1C[C@H](O)[C@@]2(O)[C@]13CC(=O)OC[C@@]2(C)[C@@](C)(O)C(=O)C3,1.115 ± 0.0071,1.03 ± 0.068,1.04 ± 0.021,1.05 ± 0.071,1.03 ± 0.054
CNC(C)(C)Cc1ccccc1,1.02,1.01 ± 0.021,1.06 ± 0.014,1.09,0.932 ± 0.04
CC[C@H]1CN2CCc3cc(OC)c(OC)cc3[C@@H]2C[C@@H]1C[C@H]1NCCc2cc(OC)c(OC)cc21,0.984 ± 0.094,0.815 ± 0.3,0.902 ± 0.059,0.615 ± 0.1,0.608 ± 0.064
O=c1ccc2cc(O[C@@H]3O[C@H](CO)[C@@H](O)[C@H](O)[C@H]3O)c(O)cc2o1,1.04,0.922 and 0.995,0.965 and 0.998,1.23 and 1.08,1.09 and 1.19
C[CH2][Hg][S]c1ccccc1C(=O)[O-].[Na+],0.303 ± 0.39,0.378 ± 0.36,0.0225 ± 0.0017,0.274 ± 0.37,0.0216 ± 0.0027
